For 17 compounds, growth results are on record in PubChem BioAssay (NCI).

Test systems include T-47D breast; BT-549 breast; MDA-MB-435 melanoma; MCF7 breast; HCT-116 colon; HCC-2998 colon; KM12 colon; SW-620 colon.
Common to all, as to assay: NCI-60 one-dose screen, 48 h (100 = growth as untreated, 0 = no growth, -100 = all killed)
Common to all, as to details: 10 µM unless noted

About 83,000 compounds went through this panel and 20% of them were active in at least one assay; those are over-represented in the sample as a whole.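 Each cell line was grown in a 96-well plate and treated with one concentration of compound for 48 hours. Values below 10 were considered active.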 A number with no mark means an inactive call. The source made the active and inactive calls.

For the compound `O=C(Nc1ccc(Cl)cc1)c1cc(-c2ccc(Cl)cc2)c2sc(=O)[nH]c2n1`, the growth with T-47D breast was -22.8% (active); with BT-549 breast, 1.28% (active); in the assay on MDA-MB-435 melanoma, 7.39% (active); in the assay on MCF7 breast it was 0.758% (active); with HCT-116 colon it was 0.269% (active); with HCC-2998 colon it was 19.1%. The growth in the assay on KM12 colon is 4.21% (active).
For the compound `O=C1c2cccc3cccc(c23)C(=O)N1CCCCCCCCCCN1C(=O)c2cccc3cccc(c23)C1=O`, the growth in the assay on T-47D breast was 97.7%; in the assay on BT-549 breast, 114%; in the assay with MDA-MB-435 melanoma, 104%; in the assay on MCF7 breast it was 86.9%; with HCT-116 colon, 117%; with HCC-2998 colon, 112%. Besides, the growth with KM12 colon is 109%.
For `CCN(CC)C(=O)O/N=C(/C)c1ccccc1`, the growth in the assay on T-47D breast is 110%; in the assay with MDA-MB-435 melanoma, 104%; in the assay with SW-620 colon, 106%; with MCF7 breast, 97.1%; with HCT-116 colon, 104%; in the assay with HCC-2998 colon it was 104%. The growth in the assay with KM12 colon is 102%.
Take `NNc1ccc(S(N)(=O)=O)cc1`: the growth is 89.4% with T-47D breast; 101% in the assay on BT-549 breast; 104% with MDA-MB-435 melanoma; 98% in the assay on MCF7 breast; 90.7% in the assay with HCT-116 colon; 86.8% in the assay on HCC-2998 colon. In the assay with KM12 colon, the growth is 105%.
As to `COC(=O)C(Br)(C(=O)OC)C(Br)C(Br)C(Br)c1ccccc1` (stereo not given), the growth with BT-549 breast is 108%; in the assay with MDA-MB-435 melanoma it was 47.9%; in the assay with SW-620 colon, -79% (active); in the assay on MCF7 breast, 18.3%; in the assay on HCT-116 colon it was -92.6% (active); in the assay with HCC-2998 colon, 98.4%. Moreover, in the assay on KM12 colon, the growth is 89.9%.
As to `COc1ccc(-n2nc(C(=O)Nc3ccc(F)cc3)nc2-c2cc(OC)c(OC)c(OC)c2)cc1`, the growth in the assay on T-47D breast was 75.3%; with BT-549 breast, 73%; in the assay on SW-620 colon, 96.6%; in the assay on MCF7 breast, 91.8%; with HCT-116 colon, 80.9%.
For the compound `COc1cnc2c(c1)C(=O)c1c-2n(CCCN2CCCC2)c(=O)c2cc(Cl)ccc12`, the growth in the assay with T-47D breast was 29.3%; with BT-549 breast, 44.5%; in the assay on MDA-MB-435 melanoma, 61.1%; in the assay on MCF7 breast it was -46.1% (active); with HCT-116 colon, -92.8% (active); in the assay with HCC-2998 colon, 62.1%. Besides, the growth in the assay with KM12 colon was 42.4%.
Take `CC1=C(O)C(=O)CC1`: the growth with T-47D breast was 103%; with BT-549 breast, 89%; in the assay with MDA-MB-435 melanoma, 98.1%; in the assay on MCF7 breast, 91.8%; with HCT-116 colon, 105%; in the assay on HCC-2998 colon, 99.7%. Moreover, the growth in the assay on KM12 colon was 104%.
In the case of `COc1cccc(-c2cc(-c3cccs3)c(C#N)c(=O)[nH]2)c1`, the growth is 93.3% with T-47D breast; 113% in the assay on BT-549 breast; 103% with MDA-MB-435 melanoma; 94.2% in the assay on MCF7 breast; 101% with HCT-116 colon; 125% with HCC-2998 colon. Moreover, in the assay on KM12 colon, the growth was 101%.
On to `FC(F)(F)c1cc(-c2nnc3n2N=C(Cl)CS3)cc(C(F)(F)F)c1`, for which the growth with T-47D breast is 84.5%; with BT-549 breast it was 88.4%; in the assay with SW-620 colon, 89.7%; in the assay on MCF7 breast, 94.3%; with HCT-116 colon, 90.5%; in the assay on KM12 colon, 109%.
`Oc1ccccc1-c1nnc(COc2ccc(Cl)cc2Cl)o1`: the growth in the assay with T-47D breast was 42.6%; in the assay on BT-549 breast, 63.3%; with MDA-MB-435 melanoma, 63.9%; with MCF7 breast, 20.6%; in the assay on HCT-116 colon, 18.2%; with HCC-2998 colon, 76.8%. For the same compound, the growth in the assay on KM12 colon was 41.5%.
In the case of `COc1cc2ccc(C(C)=O)cc2cc1OC`, the growth was 93.1% in the assay on T-47D breast; 90.8% in the assay on BT-549 breast; 98.5% in the assay with SW-620 colon; 97.9% in the assay on MCF7 breast; 103% with HCT-116 colon; 105% in the assay on KM12 colon.
Consider `CCCCCCCCCCCCNC(=O)N[C@H](C(=O)N[C@H]1/C=C/OCCNC(=O)/C=C/[C@H](C(C)C)NC1=O)C(C)C`, for which the growth was 47.6% in the assay on T-47D breast; -7.12% (active) with BT-549 breast; 28.3% in the assay on MDA-MB-435 melanoma; 32.4% in the assay with MCF7 breast; 25.5% with HCT-116 colon; 90.4% with HCC-2998 colon. In addition, in the assay with KM12 colon, the growth was 71.5%.
As for `Clc1ccccc1CNc1c2ccccc2nc2ccccc12`, the growth was 30.4% in the assay on T-47D breast; 38.1% in the assay with BT-549 breast; 27.2% in the assay on MDA-MB-435 melanoma; -0.21% (active) with MCF7 breast; 8.1% (active) in the assay on HCT-116 colon; -17.2% (active) in the assay with HCC-2998 colon. Moreover, the growth with KM12 colon is 22%.
In the case of `NNC(=O)CSc1nc2scc(-c3ccccc3)c2c(=O)n1-c1ccccc1`, the growth is 104% in the assay with T-47D breast; 131% in the assay on BT-549 breast; 121% in the assay with MDA-MB-435 melanoma; 97.8% with MCF7 breast; 91.9% with HCT-116 colon; 84.2% in the assay with HCC-2998 colon. Moreover, the growth in the assay on KM12 colon was 108%.
Regarding `C=C1C(=O)O[C@H]2[C@H]1CC/C(COC(=O)NCc1c[nH]c3ccc(OC)cc13)=C\CC[C@@]1(C)O[C@@H]21`, the growth in the assay with T-47D breast is -52% (active); in the assay with BT-549 breast, -24% (active); in the assay on MDA-MB-435 melanoma it was 22.3%; in the assay with MCF7 breast it was 5.33% (active); in the assay on HCT-116 colon, -79.4% (active); in the assay with HCC-2998 colon, 45.1%. The growth with KM12 colon is 51.3%.
With `COc1ccc(C(=O)O)cc1.[Ag]`, the growth was 92.6% in the assay with T-47D breast; 95.3% with MDA-MB-435 melanoma; -61.9% (active) in the assay with SW-620 colon; 100% in the assay with MCF7 breast; 94.5% in the assay on HCT-116 colon; 104% with HCC-2998 colon. Besides, in the assay with KM12 colon, the growth was 87%.
